IL-1B inflam inh: inhibitors of inflammasome signaling (IL-1 beta secretion); activity change, % at 57.5 µM; 360,000 tested, 4.7% active; THP-1 LPS/ATP IL-1B secretion, AlphaLISA, 16 h; hits give low values; AID 743279; in the data active = activity change below about -50%; inconclusive = mostly about -30% to -49%
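THP-1 cells pretreated 1 hr with compounds (up to 57.5 uM final), then stimulated with LPS (250 ng/mL final) plus ATP (1.25 mM final); secreted IL-1B measured by AlphaLISA after 16 hr, decreased signal indicating inhibition.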
TDP1 cell CPT: DT40-hTDP1 cell growth loss with CPT. chicken DT40 Tdp1-/-;hTDP1 cells + 20 nM CPT, ATP luminescence, 48 h. Potency, µM (doses to about 46.2 µM), for the others: top-dose activity change, negative = growth inhibition, most hits filed as inhibitors. 420,000 tested, 12% active; note: potency is the fitted concentration of half-maximal effect; nearly all actives have a fitted effect of over 55% in size
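Cell growth measured by CellTiter-Glo luminescence after a minimum 48 h, 37 C compound exposure with 20 nM CPT in Tdp1-knockout DT40 cells stably expressing hTDP1, seeded 400/well; qHTS titration format.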
HT1080 IDH1KD tx: kills HT-1080 cells with IDH1 knockdown. 360,000 tested, 2% active. Potency, µM (highest dose often 46.1 µM), inactives show at the top dose activity, negative = toxicity, actives largely listed as cytotoxic. HT-1080 IDH1 knockdown viability, ATP luminescence, 48 h;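 note: potency is the fitted concentration of half-maximal effect; 0% = DMSO wells and -100% = cell-free medium wells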
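HT-1080-IDH1KD cells (IDH1 knocked down), 750/well in RPMI with 5% FBS, treated with compound 48 h at 37 degrees C. Viability by CellTiter-Glo luminescence, normalised to DMSO and no-cell wells; concentration-response curves classed.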
DT40 TDP1 no CPT: qHTS for Inhibitors of human tyrosyl-DNA phosphodiesterase 1 (TDP1): qHTS in cells in absence of CPT. 420,000 tested, 15% active. DT40 Tdp1-/- hTDP1 cells, no CPT, ATP luminescence, 48 h. Potency, µM (doses to about 46.2 µM), for inactives: at the highest dose activity change, negative = growth inhibition, hits mostly inhibitors; note: potency is the fitted concentration of half-maximal effect; nearly all actives have a fitted effect of over 55% in size
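Chicken DT40 Tdp1-/- cells stably complemented with human TDP1 were seeded at 400 cells/well with DMSO in place of 20 nM camptothecin. After compound pinning, cells grew at least 48 hr at 37 °C; viability read by CellTiter-Glo luminescence.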
HT1080NT lethal: kills 2HG-producing HT-1080-NT fibrosarcoma cells; AID 686970; Potency, µM (titrated, usually from 46.1 µM), without a hit: at the highest dose activity, negative = less viability, actives largely listed as cytotoxic; 360,000 tested, 1.6% active; HT-1080-NT fibrosarcoma viability, CellTiter-Glo ATP luminescence, 48 h;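 note: NT is the 2HG producing partner of a matched IDH1 knockdown line; potency is the fitted concentration of half-maximal effect; 0% = DMSO-treated cells and -100% = media-only wells without cells; nearly all actives have a fitted effect of over 55% in size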
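A 48-hour cytotoxicity screen used HT-1080-NT cells plated 2 hours before compound delivery. ATP-based CellTiter-Glo luminescence measured viability, normalized to DMSO and no-cell controls.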
Starred values were filed as active, the others as inactive; i = inactive; ? = inconclusive; / = no result shown. A selection: hits, their analogues and other compounds. The true share with any hit is near 19%. Unless noted, calls come from the whole dose curve; as a rule, active = well fitted curve in the direction sought with a large enough effect; inconclusive = small, poorly fitted or top-dose-only effect, or another doubt; inactive = no such curve, though single readings can be large; an effect the other way counts as inactive or inconclusive. Unless noted, % is set by controls: 0 for no effect and ±100 for the full control effect.

SMILES	IL-1B inflam inh	TDP1 cell CPT	HT1080 IDH1KD tx	DT40 TDP1 no CPT	HT1080NT lethal
CCC(CC)C(=O)Nc1cccc(-c2nc3ccccc3s2)c1	/	21µM*	/	?	/
CCOc1ccc(C(=O)NCc2ccc3c(c2)CCN3C(=O)c2ccccc2)cc1	/	13µM*	/	16µM*	/
CCN(CC(=O)Nc1c(F)cccc1F)C(=O)c1ccccn1	6	9%	4%	28%	8%
O=C(Nc1nc2ccccc2s1)C1CCN(C(=O)c2ccco2)CC1	?	?	-2%	15µM*	?
Cc1cccc(NC(=O)CCc2ccccc2)c1	-14	-13%	2%	-3%	19%
Cc1ccc2c(=O)n3c(nc2c1)C(Cc1ccc(O)cc1)NC(=O)c1cc2ccccc2cc1-3 (stereo not given)	-3	?	6.5µM*	18µM*	5.2µM*
CC(=O)Nc1cccc(C(=O)/C=C/c2cccs2)c1	-105*	?	-1%	21µM*	2%
Oc1ccccc1-n1nc2ccc3nonc3c2n1	0	9%	-3%	25%	-1%
CCOCCCNC(=O)c1ccc2c(c1)N(CC)C(=O)c1ccccc1S2=O (stereo not given)	44	?	-27%	?	-12%
Cc1ccc(CNC(=O)Cc2csc3ccccc23)cc1	/	-1%	/	-13%	/
O=C(Nc1ccccc1Oc1ccccc1)c1cc([N+](=O)[O-])ccc1Cl	-4	16µM*	-7%	?	-9%
CCCC(=O)N1CCCC(c2nc(-c3cccc(OC)c3)no2)C1 (stereo not given)	-7	?	0%	?	-5%
CC(=O)c1sc(NC(=O)C2(F)C(F)(F)C(F)(F)C(F)(F)C(F)(F)C2(F)F)nc1C	-88*	4.1µM*	7.1µM*	5.8µM*	7.1µM*
C[C@@H](C(=O)O)c1ccc(-c2ccccc2)c(F)c1	/	5%	/	2%	/
CCOc1ccccc1C(=O)Nc1cccc(-c2nc3ccccc3s2)c1	/	6.5µM*	/	5.2µM*	/
CCOc1ccc(CCNC(=O)c2ccc3nc(N4CCC(C)CC4)sc3c2)cc1OCC	/	6.5µM*	/	5.2µM*	/
COc1ccc(S(=O)(=O)N2CCCCCC2)cc1C(=O)N(C)Cc1ccc(C(C)(C)C)cc1	-72*	?	?	?	?
COc1ccc(-c2oc3cc(O[C@@H]4OC(CO)C(O)C(O)C4O)c(OC)c(O)c3c(=O)c2OC)cc1O (stereo not given in full)	/	?	/	15µM*	/
Cc1cc(C)c(S(=O)(=O)Nc2ncccc2C)c(C)c1	15	0%	-2%	?	-2%
NS(=O)(=O)c1cccc(NC(=O)COc2ncnc3c2cnn3-c2ccccc2)c1	26	0%	-18%	6%	-18%
O=C(Nc1nnc(S(=O)(=O)N2CCN(c3ccc(F)cc3)CC2)s1)c1ccccc1	27	-6%	2%	3%	0%
CC(O)CNCCCOc1cccc(C(F)(F)F)c1 (stereo not given)	1	2%	-13%	9%	-18%
COc1ccc(NC(=O)C2(C)Cc3c(-c4ccc5c(c4)OCO5)ccnc3O2)cn1 (stereo not given)	31	3.3µM*	2.9µM*	2.6µM*	?
O=C(NC(c1ccc(Cl)cc1)c1cnccn1)C1CCN(Cc2ccccc2)CC1 (stereo not given)	-2	?	4%	?	7%
CC1(C)CC(=O)C2=C(C1)OC(N)=C(C#N)C21C(=O)N(Cc2ccccc2Cl)c2ccccc21 (stereo not given)	0	?	1%	23µM*	-1%
SMILES	IL-1B inflam inh	TDP1 cell CPT	HT1080 IDH1KD tx	DT40 TDP1 no CPT	HT1080NT lethal
O=C(NNc1ccccc1)C(=O)NNS(=O)(=O)c1ccc([N+](=O)[O-])cc1	11	2%	5.8µM*	5%	2.1µM*
CC(=O)Nc1cccc(NC(=S)Nc2ccc(F)c(Cl)c2)c1	-7	16µM*	-1%	?	-6%
COc1ccccc1OCC(=O)NNC(=O)Nc1ccccc1	12	10%	6%	-6%	0%
O=C(Cn1nc(Cl)nc1Cl)c1ccc2c(c1)OCCO2	?	5.2µM*	0%	13µM*	-10%
Clc1ccc(Cn2cc3c(n2)-c2cc4ccccc4n2C3)cc1	/	?	/	13µM*	/
Cc1ccsc1/C=C(\C#N)C(=O)NC1CCS(=O)(=O)C1 (stereo not given)	0	-5%	0%	11%	-2%
O=C(O)CC(Cc1ccc(Cl)cc1)C(=O)Nc1cc(Cl)ccc1Cl (stereo not given)	24	11%	-1%	-7%	-1%
O=c1c2cc3c(cc2[nH]c(=S)n1C1CCN(Cc2ccccc2)CC1)OCO3	13	26µM*	9%	?	-6%
CCC(=O)N1CCN(c2ccc(NC(=O)c3cc4ccccc4o3)cc2Cl)CC1	-115*	9.2µM*	16µM*	13µM*	?
COC(=O)c1ccc(CSC2=NC[C@@H]3[C@@H]4C(=O)N(C)C(=O)[C@@H]4[C@](Cc4ccccc4)(C(=O)OC)N23)cc1	-7	16µM*	-2%	?	-11%
COc1ccccc1NC(=O)NCc1ccco1	-68*	-16%	-26%	?	3%
CC12CCC(=O)N1C(C(=O)N1CCN(S(=O)(=O)c3cccc(C(F)(F)F)c3)CC1)CS2 (stereo not given)	0	-8%	8%	-13%	12%
COc1ccc2cc3cc(C(=O)N4CCN(Cc5ccc6c(c5)OCO6)CC4)oc3nc2c1	-65*	?	?	?	-28%
COC(=O)c1c(NC(=O)CCl)sc(C(=O)N2CCOCC2)c1C	-98*	?	18µM*	5.2µM*	7.3µM*
CCCCCCNC(=O)C(C#N)c1nc2ccccc2nc1N1CCOCC1 (stereo not given)	-3	?	1%	-16%	1%
COc1cc(NS(=O)(=O)c2ccc(C)cc2)c2ncccc2c1	54	0.82µM*	?	1.2µM*	-30%
Cc1cccc(CCNS(=O)(=O)c2ccc3c(c2)NC(=O)CS3)c1	13	1%	-3%	-28%	-3%
CC(C)(C)N1C(=O)[C@H]2[C@@H](c3ccc(Br)cc3)N3C(=O)N(c4cccc(Br)c4)C(=O)[C@@]3(Cc3ccccc3)[C@H]2C1=O	-8	?	1%	8.2µM*	0%
C[C@H]1CCC(=O)N([C@H](CN=[N+]=[N-])Cc2ccccc2)CC1	-5	-9%	-3%	?	0%
Cc1cc(C)c(S(=O)(=O)NCC(=O)NCc2ccccn2)c(C)c1	25	10%	-6%	-13%	-8%
